# Data reported in publication PMC7862700, “An all-to-all approach to the identification of sequence-specific readers for epigenetic DNA modifications on cytosine”.
# What was measured:
# Test in all cases: DAPPL (digital affinity profiling via proximity ligation, sequencing); 10 mM Tris-HCl pH 7.5, 50 mM NaCl, 1 mM DTT, 4% glycerol, room temperature, 30 min; GST-TFs on glutathione beads, 16-mer random dsDNA library, 0.1% formaldehyde crosslink after washing; high values mean tight binding
# [1] = molecular target: T1, FLI1 (Homo sapiens, UniProt Q01543 1-452); settings: protein: recombinant; tags: N-terminal GST; dsDNA, one strand shown
# T1 sequence: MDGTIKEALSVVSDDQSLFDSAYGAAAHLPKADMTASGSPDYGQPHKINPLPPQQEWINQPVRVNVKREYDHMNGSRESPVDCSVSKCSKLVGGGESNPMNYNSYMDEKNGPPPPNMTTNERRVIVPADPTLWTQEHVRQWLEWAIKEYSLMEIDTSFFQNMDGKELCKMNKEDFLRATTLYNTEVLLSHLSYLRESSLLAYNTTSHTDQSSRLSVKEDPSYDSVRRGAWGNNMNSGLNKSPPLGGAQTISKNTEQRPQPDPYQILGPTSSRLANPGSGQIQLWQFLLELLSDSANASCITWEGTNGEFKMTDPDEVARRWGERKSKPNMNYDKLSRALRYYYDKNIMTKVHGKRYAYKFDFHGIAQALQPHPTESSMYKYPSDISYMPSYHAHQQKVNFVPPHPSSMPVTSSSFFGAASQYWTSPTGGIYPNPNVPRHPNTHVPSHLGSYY
# How it was run: (§1)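 In yeast, human transcription factors were expressed with a GST fusion, then pulled down on glutathione beads and given DNA barcodes. Pooled with a tag-only sample, they were exposed to 200 nmole of a 16-mer random double-stranded DNA library (Tris/NaCl/DTT/glycerol buffer, room temperature, 30 min), washed, crosslinked with 0.1% formaldehyde, proximity-ligated using BsaI/T4 ligase for 1 h at 37 °C, PCR-amplified and read on an Illumina NextSeq500. Each hexamer's frequency of reads for a factor, divided by the matching frequency for the tag-only sample, gives the binding signal.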
# [2] = molecular target: T2, ELK1 (Homo sapiens, UniProt P19419 1-428); settings: protein: recombinant; tags: N-terminal GST; dsDNA, one strand shown
# T2 sequence: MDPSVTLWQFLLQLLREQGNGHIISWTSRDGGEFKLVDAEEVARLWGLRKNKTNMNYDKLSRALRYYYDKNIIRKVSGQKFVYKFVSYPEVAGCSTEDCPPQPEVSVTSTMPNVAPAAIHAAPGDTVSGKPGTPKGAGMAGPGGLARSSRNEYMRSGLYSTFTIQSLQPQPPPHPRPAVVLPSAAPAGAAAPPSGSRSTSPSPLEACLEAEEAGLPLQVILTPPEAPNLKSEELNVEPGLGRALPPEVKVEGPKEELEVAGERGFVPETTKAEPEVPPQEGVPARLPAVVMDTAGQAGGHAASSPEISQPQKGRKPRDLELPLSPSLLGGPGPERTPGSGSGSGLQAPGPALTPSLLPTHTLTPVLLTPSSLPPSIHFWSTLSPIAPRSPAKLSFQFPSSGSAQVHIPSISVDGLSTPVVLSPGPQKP
# How it was run: as §1
# [3] = molecular target: T3, GABPA (Homo sapiens, UniProt Q06546 1-454); settings: protein: recombinant; tags: N-terminal GST; dsDNA, one strand shown
# T3 sequence: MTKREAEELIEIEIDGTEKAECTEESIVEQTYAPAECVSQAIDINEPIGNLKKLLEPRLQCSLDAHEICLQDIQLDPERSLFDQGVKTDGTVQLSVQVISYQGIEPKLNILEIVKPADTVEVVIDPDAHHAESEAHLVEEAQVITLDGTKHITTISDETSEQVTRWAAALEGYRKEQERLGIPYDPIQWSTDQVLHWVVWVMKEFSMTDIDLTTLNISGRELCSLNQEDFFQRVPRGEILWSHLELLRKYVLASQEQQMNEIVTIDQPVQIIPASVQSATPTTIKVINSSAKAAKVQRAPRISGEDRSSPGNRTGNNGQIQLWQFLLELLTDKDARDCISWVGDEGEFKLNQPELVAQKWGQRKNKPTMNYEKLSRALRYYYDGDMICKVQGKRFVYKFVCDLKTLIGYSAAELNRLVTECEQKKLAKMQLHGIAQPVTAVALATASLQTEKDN
# How it was run: as §1
# [4] = molecular target: T4, ERG (Homo sapiens, UniProt P11308 1-479); settings: protein: recombinant; tags: N-terminal GST; dsDNA, one strand shown
# T4 sequence: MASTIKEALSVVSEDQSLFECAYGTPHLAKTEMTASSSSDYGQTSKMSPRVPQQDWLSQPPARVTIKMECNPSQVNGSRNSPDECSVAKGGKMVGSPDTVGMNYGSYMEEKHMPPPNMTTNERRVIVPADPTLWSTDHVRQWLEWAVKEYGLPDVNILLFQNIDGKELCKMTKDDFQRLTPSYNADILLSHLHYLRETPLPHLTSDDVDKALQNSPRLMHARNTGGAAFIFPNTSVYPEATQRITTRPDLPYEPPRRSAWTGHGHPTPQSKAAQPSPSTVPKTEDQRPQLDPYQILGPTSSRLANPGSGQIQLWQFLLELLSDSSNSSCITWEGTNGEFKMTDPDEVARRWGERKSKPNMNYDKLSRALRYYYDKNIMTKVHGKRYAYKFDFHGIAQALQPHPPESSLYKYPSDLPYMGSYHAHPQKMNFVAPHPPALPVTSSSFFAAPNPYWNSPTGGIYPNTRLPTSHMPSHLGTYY
# How it was run: as §1
# [5] = molecular target: ELF1 (Homo sapiens, UniProt P32519 1-619); settings: protein: recombinant; tags: N-terminal GST; dsDNA, one strand shown
# How it was run: as §1
# [6] = molecular target: T5, EHF (Homo sapiens, UniProt Q9NZC4 1-300); settings: protein: recombinant; tags: N-terminal GST; dsDNA, one strand shown
# T5 sequence: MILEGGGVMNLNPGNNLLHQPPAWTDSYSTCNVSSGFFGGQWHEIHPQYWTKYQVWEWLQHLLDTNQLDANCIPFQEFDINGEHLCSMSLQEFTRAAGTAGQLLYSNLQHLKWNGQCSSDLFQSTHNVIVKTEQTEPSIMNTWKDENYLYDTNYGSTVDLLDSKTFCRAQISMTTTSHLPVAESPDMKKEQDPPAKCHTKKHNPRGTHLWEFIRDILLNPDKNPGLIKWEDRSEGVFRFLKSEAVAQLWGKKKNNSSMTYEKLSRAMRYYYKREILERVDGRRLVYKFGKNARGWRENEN
# How it was run: as §1
# [7] = molecular target: SPI1 (Homo sapiens, UniProt P17947 1-270); settings: protein: recombinant; tags: N-terminal GST; dsDNA, one strand shown
# How it was run: as §1
# [8] = molecular target: SPIB (Homo sapiens, UniProt Q01892 1-262); settings: protein: recombinant; tags: N-terminal GST; dsDNA, one strand shown
# How it was run: as §1
# [9] = molecular target: T6, ELK3 (Homo sapiens, UniProt P41970 1-407); settings: protein: recombinant; tags: N-terminal GST; dsDNA, one strand shown
# T6 sequence: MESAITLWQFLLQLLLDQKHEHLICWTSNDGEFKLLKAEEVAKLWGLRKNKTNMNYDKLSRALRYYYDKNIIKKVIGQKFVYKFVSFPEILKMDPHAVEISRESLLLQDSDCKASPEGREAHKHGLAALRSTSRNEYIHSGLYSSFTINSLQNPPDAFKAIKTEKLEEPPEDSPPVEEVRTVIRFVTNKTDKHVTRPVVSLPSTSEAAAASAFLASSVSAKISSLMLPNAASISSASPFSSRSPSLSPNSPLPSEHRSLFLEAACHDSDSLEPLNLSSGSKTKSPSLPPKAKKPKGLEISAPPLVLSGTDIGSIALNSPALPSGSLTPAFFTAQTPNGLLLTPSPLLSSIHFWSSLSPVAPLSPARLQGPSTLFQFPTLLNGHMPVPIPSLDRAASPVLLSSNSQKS
# How it was run: as §1
# [10] = molecular target: T7, FEV (Homo sapiens, UniProt Q99581 1-238); settings: protein: recombinant; tags: N-terminal GST; dsDNA, one strand shown
# T7 sequence: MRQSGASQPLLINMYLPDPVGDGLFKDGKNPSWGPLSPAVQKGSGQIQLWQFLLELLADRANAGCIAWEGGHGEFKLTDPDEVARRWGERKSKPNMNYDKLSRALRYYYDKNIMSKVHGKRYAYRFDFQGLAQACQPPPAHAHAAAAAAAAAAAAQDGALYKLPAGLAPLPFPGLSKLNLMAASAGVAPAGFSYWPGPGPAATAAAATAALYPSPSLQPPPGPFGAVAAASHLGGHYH
# How it was run: as §1
# [11] = molecular target: ETV5 (Homo sapiens, UniProt P41161 1-510); settings: protein: recombinant; tags: N-terminal GST; dsDNA, one strand shown
# How it was run: as §1
# [12] = molecular target: HSF1 (Homo sapiens, UniProt Q00613 1-529); settings: protein: recombinant; tags: N-terminal GST; chain copies: 3; dsDNA, one strand shown
# How it was run: as §1
# [13] = molecular target: T8, SPIC (Homo sapiens, UniProt Q8N5J4 1-248); settings: protein: recombinant; tags: N-terminal GST; dsDNA, one strand shown
# T8 sequence: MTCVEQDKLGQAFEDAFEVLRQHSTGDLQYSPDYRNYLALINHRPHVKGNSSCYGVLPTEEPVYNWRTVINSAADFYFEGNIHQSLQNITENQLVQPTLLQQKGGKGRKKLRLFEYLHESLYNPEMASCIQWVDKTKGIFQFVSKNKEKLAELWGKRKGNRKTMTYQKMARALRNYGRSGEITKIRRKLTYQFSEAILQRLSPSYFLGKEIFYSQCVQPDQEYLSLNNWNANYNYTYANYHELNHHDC
# How it was run: as §1
# [14] = molecular target: ELF4 (Homo sapiens, UniProt Q99607 1-663); settings: protein: recombinant; tags: N-terminal GST; dsDNA, one strand shown
# How it was run: as §1
# [15] = molecular target: T9, ELK4 (Homo sapiens, UniProt P28324-2 1-405); settings: protein: recombinant; tags: N-terminal GST; dsDNA, one strand shown
# T9 sequence: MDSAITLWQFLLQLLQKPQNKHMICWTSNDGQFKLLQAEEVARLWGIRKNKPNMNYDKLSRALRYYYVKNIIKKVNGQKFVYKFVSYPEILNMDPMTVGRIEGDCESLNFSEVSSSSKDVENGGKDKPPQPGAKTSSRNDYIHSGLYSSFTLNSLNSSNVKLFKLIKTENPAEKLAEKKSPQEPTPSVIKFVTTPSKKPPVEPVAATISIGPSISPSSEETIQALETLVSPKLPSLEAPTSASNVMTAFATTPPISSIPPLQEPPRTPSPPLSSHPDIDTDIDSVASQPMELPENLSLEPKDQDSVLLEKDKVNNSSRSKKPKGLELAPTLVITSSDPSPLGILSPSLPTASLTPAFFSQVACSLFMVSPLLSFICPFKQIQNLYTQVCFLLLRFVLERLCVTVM
# How it was run: as §1
# [16] = molecular target: T10, ETV2 (Homo sapiens, UniProt O00321 1-342); settings: protein: recombinant; tags: N-terminal GST; dsDNA, one strand shown
# T10 sequence: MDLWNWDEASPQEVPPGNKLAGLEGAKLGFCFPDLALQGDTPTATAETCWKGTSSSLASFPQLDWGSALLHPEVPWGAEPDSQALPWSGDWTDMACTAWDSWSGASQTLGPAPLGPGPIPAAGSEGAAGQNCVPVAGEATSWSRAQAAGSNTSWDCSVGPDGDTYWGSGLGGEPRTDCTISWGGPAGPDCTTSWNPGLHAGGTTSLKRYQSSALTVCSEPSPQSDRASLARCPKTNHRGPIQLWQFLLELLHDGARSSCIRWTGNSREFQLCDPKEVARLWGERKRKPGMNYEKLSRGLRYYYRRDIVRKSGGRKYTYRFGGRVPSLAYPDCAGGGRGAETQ
# How it was run: as §1
# [17] = molecular target: T11, ELF3 (Homo sapiens, UniProt P78545 1-371); settings: protein: recombinant; tags: N-terminal GST; dsDNA, one strand shown
# T11 sequence: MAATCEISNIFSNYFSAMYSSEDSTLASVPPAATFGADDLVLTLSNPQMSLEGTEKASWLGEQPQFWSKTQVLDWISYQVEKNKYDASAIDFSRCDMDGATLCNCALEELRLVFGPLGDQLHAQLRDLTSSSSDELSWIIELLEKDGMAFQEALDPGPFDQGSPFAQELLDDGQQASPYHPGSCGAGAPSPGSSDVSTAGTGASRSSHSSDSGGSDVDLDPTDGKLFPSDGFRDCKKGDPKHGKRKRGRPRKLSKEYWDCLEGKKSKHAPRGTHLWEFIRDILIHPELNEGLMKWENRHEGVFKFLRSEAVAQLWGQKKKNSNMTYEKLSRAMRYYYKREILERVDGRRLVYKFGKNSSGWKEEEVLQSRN
# How it was run: as §1
# [18] = molecular target: ETV1 (Homo sapiens, UniProt P50549 1-477); settings: protein: recombinant; tags: N-terminal GST; dsDNA, one strand shown
# How it was run: as §1
# Chain of ELF4 (Q99607 whole entry): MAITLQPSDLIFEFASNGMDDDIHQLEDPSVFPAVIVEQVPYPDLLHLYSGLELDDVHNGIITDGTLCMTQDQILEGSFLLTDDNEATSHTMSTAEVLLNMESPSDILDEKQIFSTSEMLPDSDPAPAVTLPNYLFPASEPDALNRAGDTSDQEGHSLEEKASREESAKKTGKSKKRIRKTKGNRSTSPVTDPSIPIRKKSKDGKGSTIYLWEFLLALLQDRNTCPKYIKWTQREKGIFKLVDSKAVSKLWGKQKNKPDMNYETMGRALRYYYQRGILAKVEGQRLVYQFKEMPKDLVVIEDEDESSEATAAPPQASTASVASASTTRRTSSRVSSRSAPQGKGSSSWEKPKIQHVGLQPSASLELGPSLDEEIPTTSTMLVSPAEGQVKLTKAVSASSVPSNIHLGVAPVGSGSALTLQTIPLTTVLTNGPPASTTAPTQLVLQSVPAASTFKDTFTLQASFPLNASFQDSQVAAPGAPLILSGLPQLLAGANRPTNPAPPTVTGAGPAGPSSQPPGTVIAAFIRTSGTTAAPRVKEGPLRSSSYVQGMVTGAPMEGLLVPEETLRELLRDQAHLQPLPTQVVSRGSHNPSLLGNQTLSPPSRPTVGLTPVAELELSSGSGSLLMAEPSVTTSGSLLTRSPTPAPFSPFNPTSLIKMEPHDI
# Chain of ETV1 (P50549 whole entry): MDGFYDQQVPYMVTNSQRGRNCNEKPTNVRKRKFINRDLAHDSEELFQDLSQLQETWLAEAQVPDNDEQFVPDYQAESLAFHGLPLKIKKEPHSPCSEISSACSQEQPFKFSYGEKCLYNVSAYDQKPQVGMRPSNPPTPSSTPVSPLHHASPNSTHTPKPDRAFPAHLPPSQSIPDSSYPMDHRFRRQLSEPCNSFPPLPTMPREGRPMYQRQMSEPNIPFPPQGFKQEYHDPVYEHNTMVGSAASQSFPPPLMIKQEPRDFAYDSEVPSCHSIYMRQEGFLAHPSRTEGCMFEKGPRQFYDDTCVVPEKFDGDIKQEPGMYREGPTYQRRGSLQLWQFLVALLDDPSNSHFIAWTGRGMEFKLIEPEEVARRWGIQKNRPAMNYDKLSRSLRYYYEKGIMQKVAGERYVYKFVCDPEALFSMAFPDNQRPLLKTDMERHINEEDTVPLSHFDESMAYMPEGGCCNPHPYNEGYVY
# Chain of SPIB (Q01892 whole entry): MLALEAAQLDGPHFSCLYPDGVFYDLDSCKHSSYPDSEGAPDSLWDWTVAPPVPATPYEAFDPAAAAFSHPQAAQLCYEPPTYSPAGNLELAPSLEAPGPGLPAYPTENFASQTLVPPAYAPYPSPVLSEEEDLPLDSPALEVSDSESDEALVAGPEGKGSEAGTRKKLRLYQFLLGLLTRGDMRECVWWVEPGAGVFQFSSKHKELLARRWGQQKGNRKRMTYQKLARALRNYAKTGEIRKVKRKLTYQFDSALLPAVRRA
# Chain of ELF1 (P32519 whole entry): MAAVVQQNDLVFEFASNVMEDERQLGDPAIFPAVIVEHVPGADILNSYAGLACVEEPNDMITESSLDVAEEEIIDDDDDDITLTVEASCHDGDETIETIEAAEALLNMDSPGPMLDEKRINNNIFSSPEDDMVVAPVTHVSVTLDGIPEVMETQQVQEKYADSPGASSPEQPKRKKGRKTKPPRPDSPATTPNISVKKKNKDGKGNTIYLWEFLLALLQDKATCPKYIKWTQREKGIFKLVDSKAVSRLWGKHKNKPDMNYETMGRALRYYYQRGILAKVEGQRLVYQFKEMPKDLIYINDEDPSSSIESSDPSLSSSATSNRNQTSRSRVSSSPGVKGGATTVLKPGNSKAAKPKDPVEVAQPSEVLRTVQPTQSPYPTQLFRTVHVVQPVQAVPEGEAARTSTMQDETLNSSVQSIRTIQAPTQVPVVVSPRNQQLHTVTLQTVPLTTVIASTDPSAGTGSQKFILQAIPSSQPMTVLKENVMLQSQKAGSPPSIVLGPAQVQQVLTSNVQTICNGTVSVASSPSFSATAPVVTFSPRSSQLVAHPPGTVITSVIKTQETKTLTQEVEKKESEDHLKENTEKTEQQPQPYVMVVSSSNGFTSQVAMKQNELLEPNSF
# Chain of ETV5 (P41161 whole entry): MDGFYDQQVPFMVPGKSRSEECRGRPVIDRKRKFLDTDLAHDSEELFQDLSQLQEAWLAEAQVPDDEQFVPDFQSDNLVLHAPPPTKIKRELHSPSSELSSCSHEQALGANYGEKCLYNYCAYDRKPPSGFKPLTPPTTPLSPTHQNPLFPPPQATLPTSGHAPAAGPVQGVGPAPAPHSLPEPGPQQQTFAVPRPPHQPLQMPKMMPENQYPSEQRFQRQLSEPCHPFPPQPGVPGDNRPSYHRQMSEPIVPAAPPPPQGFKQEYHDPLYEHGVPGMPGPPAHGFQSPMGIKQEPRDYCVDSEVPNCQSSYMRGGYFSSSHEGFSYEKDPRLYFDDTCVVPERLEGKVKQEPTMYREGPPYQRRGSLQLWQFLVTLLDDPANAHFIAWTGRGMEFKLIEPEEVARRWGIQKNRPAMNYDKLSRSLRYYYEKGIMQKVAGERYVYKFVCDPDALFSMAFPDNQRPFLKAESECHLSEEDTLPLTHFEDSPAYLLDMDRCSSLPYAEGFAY
# Chain of HSF1 (Q00613 whole entry): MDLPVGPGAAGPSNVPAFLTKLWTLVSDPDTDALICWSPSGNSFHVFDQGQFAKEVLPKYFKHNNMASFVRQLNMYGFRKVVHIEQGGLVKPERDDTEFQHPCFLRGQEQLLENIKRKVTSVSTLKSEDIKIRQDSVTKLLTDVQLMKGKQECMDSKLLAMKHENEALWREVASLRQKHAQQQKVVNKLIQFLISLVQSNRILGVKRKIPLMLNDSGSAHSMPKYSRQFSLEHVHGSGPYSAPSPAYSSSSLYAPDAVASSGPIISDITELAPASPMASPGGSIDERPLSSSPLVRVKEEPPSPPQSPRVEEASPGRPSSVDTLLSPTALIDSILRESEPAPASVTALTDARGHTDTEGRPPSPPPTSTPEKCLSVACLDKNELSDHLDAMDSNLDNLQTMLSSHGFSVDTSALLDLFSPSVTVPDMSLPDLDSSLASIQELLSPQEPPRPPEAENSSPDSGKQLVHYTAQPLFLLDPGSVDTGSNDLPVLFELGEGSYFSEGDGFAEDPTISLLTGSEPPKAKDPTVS
sequence,measurement,setting,value
GACCTC,binding signal,[1],"1.22 fold enrichment (6-mer frequency, TF over GST control)"
same,binding signal,[2],"1.35 fold enrichment (6-mer frequency, TF over GST control)"
same,binding signal,[3],"1.35 fold enrichment (6-mer frequency, TF over GST control)"
same,binding signal,[4],"1.38 fold enrichment (6-mer frequency, TF over GST control)"
same,binding signal,[5],"1.39 fold enrichment (6-mer frequency, TF over GST control)"
same,binding signal,[6],"1.31 fold enrichment (6-mer frequency, TF over GST control)"
same,binding signal,[7],"1.36 fold enrichment (6-mer frequency, TF over GST control)"
same,binding signal,[8],"1.42 fold enrichment (6-mer frequency, TF over GST control)"
same,binding signal,[9],"1.33 fold enrichment (6-mer frequency, TF over GST control)"
same,binding signal,[10],"1.41 fold enrichment (6-mer frequency, TF over GST control)"
same,binding signal,[11],"1.42 fold enrichment (6-mer frequency, TF over GST control)"
same,binding signal,[12],"1.17 fold enrichment (6-mer frequency, TF over GST control)"
same,binding signal,[13],"1.18 fold enrichment (6-mer frequency, TF over GST control)"
same,binding signal,[14],"1.4 fold enrichment (6-mer frequency, TF over GST control)"
same,binding signal,[15],"1.38 fold enrichment (6-mer frequency, TF over GST control)"
same,binding signal,[16],"1.51 fold enrichment (6-mer frequency, TF over GST control)"
same,binding signal,[17],"1.45 fold enrichment (6-mer frequency, TF over GST control)"
same,binding signal,[18],"1.38 fold enrichment (6-mer frequency, TF over GST control)"
